# Measured values reported in the OligoGym collection.
# Molecular target: PPP2R2B
# Test: pooled miR-30 sensor sort-seq; sequence = guide strand
# Conditions: shRNA
# Note: reference of the scale not given here.
row,Sequence,sensor-assay potency score (higher = more potent)
1,TCTGTTGCTTGGATCTTCCGGC,0.454
2,TATTTCTAAACTCTTCAGGTAA,-0.582
3,TTCTATTTCTAAACTCTTCAGG,0.0206

# Molecular target: PPP2R4
# Test: as above
# Conditions: shRNA
row,Sequence,sensor-assay potency score (higher = more potent)
1,TTGAAGTGCTGGATCACAGGGA,1.03
2,TTCTCATCCACAAAGTGTCTGG,-0.351
3,TTTAATCTGAACAGCAATGAGG,-0.87
4,TTGAGGGTAAGGATGAATCCGA,-0.403
5,TTTTGGAATGATGAAGTTCTGA,-0.939
6,TGGAACTGTGTGGATCTCCTTT,-1.01
7,TTTGGAATGATGAAGTTCTGAG,-0.0141
8,TTCATCTCGGTAATAAACAGGA,0.112
9,TATTTGGTCATCCACCCGGAGC,-1.25
10,TTTAGGTAAACAGCCACCTCAG,-0.616
11,TTGAAGACAATAGCTATTTGGT,-0.254
12,TCTGCTTCCTCGGAGACTCTGT,0.193

# Molecular target: PPP3R1
# Test: as above
# Conditions: shRNA
row,Sequence,sensor-assay potency score (higher = more potent)
1,TTACTCGCTGTACTAAAGGATT,-1.35
2,TTAAATCTCTTTCCTAGCCTTT,-0.556
3,TAAAATCACAACTAGCACTTAA,-0.328
4,TTTGTCTACAATTTGCTGTAAC,-1.15
5,TCTCCTTTGACACTGAACTGAG,-0.401
6,TTCAATAACACTTAGTTGGCTT,0.15
7,TTTTTGTGGATATCTAGGCCAC,-0.626
8,TTTGCTGTAACTGTGTATCTTT,0.559
9,TTTTGTCTACAATTTGCTGTAA,-0.67
10,AATATAGCCATCTTTATCCATG,-1.54
11,TTATCTGCATTTATTATGGTTT,-0.79
12,TAGCCTTTTAATTTCATCCGCA,0.489

# Molecular target: PPY
# Test: as above
# Conditions: shRNA
row,Sequence,sensor-assay potency score (higher = more potent)
1,TGTATCTACGGAGATCAGCTGC,0.303
2,TACTGGGCCATCTGCTCTGGTG,-1.25
3,TGTAGTAACAGAGCCACGCAGG,-1.22
4,TCTGGTGTGGCATTGTCCCCTG,0.0817
5,TAACAGAGCCACGCAGGTGGAC,-1.08
6,ATCTACGGAGATCAGCTGCATA,-1.14
7,TGATGTATCTACGGAGATCAGC,-1.04
8,ATCAGCTGCATACTGGGCCATC,-1.61
9,TATCTACGGAGATCAGCTGCAT,0.435
10,TCCTCTTTGTGTCTTTTCCCAT,-1.36
11,AGCATGTTGATGTATCTACGGA,-1.31
12,TGTTGATGTATCTACGGAGATC,-1.64
